# Experimental data: PubChem BioAssay AID434939 (The Scripps Research Institute Molecular Screening Center, 2010)
# Hit rate of the full screen: of about 2,300 compounds, about 2,000 (87%) were called active. So high a share suggests a set chosen from earlier hits. A selection follows. A number with no mark means an inactive call. Rule as the data show it: active = activation above about 11%; inactive = the rest.
# Target: Nuclear receptor subfamily 1 group I member 2 (Homo sapiens) (UniProt O75469)
# Test: human PXR activators, counter-screen for AHR activator project, cell-based, luciferase luminescence (AID 434939);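 also: human hepatoma DPX-2 cells expressing full-length human PXR; 0% = DMSO and 100% = reference agonist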
# Settings: cell-based PXR reporter, at 11.6 µM, stronger effect = higher value
# Chain of Nuclear receptor subfamily 1 group I member 2 (Homo sapiens) (O75469 whole entry, looked up): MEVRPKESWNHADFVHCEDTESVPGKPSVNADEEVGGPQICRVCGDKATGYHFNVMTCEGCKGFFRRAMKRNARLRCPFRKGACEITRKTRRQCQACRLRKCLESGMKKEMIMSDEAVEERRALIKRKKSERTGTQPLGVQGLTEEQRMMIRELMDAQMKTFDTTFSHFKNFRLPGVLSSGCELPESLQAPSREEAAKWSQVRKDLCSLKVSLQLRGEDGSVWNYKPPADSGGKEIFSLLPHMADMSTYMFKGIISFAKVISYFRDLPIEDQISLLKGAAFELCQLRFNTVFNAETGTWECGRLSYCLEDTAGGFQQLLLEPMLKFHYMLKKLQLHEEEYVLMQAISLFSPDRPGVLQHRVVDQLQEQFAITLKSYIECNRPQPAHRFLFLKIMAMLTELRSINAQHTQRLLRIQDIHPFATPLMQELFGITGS
row,Compound,activation
1,CCNC(=S)N1CCC(c2nc3cc(C)c(C)cc3[nH]2)CC1,21.2% (active)
2,Cc1cccc(NC(=O)Nc2ccc3c(c2)OCO3)n1,46.3% (active)
3,COc1ccccc1Nc1ncnc2c1oc1ccccc12,21.1% (active)
4,O=C(Nn1c(-c2ccc(Cl)cc2)nc2ccccc2c1=O)c1cccnc1Cl,14.3% (active)
5,C/C(=N/NC(=S)Nc1ccccc1)c1ccc2c(c1)OCO2,76.5% (active)
6,CC1Cc2ccccc2N1C(=O)CSc1nnc(C2CC2)n1C (stereo not given),80.9% (active)
7,CCOc1ccccc1NC(=O)c1cccnc1,24.9% (active)
8,N#C/C(=C(/O)COc1cccc2ccccc12)c1nc2ccccc2[nH]1,29.3% (active)
9,Brc1ccc(C2=CC(c3ccco3)n3ncnc3N2)cc1 (stereo not given),15% (active)
10,O=C(Nc1ccc(C2CC2(Cl)Cl)cc1)c1cccc([N+](=O)[O-])c1 (stereo not given),19.2% (active)
11,Cc1cccc(N=Nc2c(O)[nH]c3ccc(F)cc23)c1,16.1% (active)
12,O=C(CSc1ccccn1)Nc1nc2c(ccc3ccccc32)s1,21.9% (active)
13,O=C(Nc1ccc(Cl)cn1)c1cnn2cccnc12,35.9% (active)
14,CCOC(=O)N1CCN(C(=O)c2cc3c(-c4ccc(Cl)cc4)nn(C)c3s2)CC1,48.9% (active)
15,COc1ccc(C2NC(=O)c3ccccc3N2)cc1 (stereo not given),6.29%
16,COCCNc1nc(-c2ccccc2)nc2c1oc1ccccc12,28.9% (active)
17,Cc1nn(Cc2ccc(Cl)cc2)c(Cl)c1/C=N/NC(=O)c1cccnc1,39.9% (active)
18,Cc1cccc(Nc2nc(-c3ccccc3)cs2)n1,25.5% (active)

row,Compound,activation
1,O=C(Nc1ccc(OC(F)(F)F)cc1)c1ccc2c(c1)no[n+]2[O-],0.82%
2,OCCNc1nc(Nc2ccc(Cl)c(Cl)c2)nc2ccccc12,13.8% (active)
3,Cc1nn2c3cc(N4CCOCC4)ccc3nc2c2ccccc12,63.2% (active)
4,CCOC(=O)c1ccc2[nH]c3c(c2c1)CCCC3NC=O (stereo not given),5.7%
5,Cc1nn(-c2ccccc2)c2[nH]c(C(F)(F)F)cc(=O)c12,25.8% (active)
6,CC(C)n1cnc2c(Nc3cccc(Cl)c3)nc(N(CCO)CCCO)nc21,255% (active)
7,COc1ccccc1N1CCN(C(=O)c2cc3c(-c4ccc(Cl)cc4)nn(C)c3s2)CC1,39.5% (active)
8,COc1ccc(Nc2nc(-c3ccccc3)cs2)cc1,12.8% (active)
9,O=C(Nc1cccc(Br)c1)c1ccc2snnc2c1,22.9% (active)
10,CCc1nc(Nc2ccc3nccnc3c2)c2oc3ccccc3c2n1,45% (active)
11,O=C(Nc1cccc(Cl)c1)C1CCCN(c2cnccn2)C1 (stereo not given),29.6% (active)
12,Cc1noc(C)c1/C=N/Nc1ccc2ccccc2n1,25.9% (active)
13,CCC(C)NCC(=O)Nc1ccc([N+](=O)[O-])cc1C(=O)Nc1ccccc1F (stereo not given),40.5% (active)
14,Cc1nc2sc(C(=O)c3ccccc3)c(N)c2c2c1CCCC2,69.6% (active)
15,CN(C)c1nc(Nc2ccc(Cl)c(Cl)c2)nc(N(C)C)n1,23.1% (active)
16,COc1cccc(-c2nc3cc(C)ccc3o2)c1,31.3% (active)
17,COc1ccc(OC)c(-c2csc(-c3cccs3)n2)c1,21.7% (active)
